# This is a sample that favours compounds with a hit; in the whole collection about 5.7% have one here.
# TGFb SMAD3 inh – qHTS for Inhibitors of TGF-b | AID 588855, 2011 | HepG2 CAGA-GFP TGF-b/SMAD3 reporter, GFP fluorescence, 18 h; TGF-beta stimulated, 500 pg/mL final | 410,000 tested, 1.2% active | Potency, µM (titrated, usually from 46.1 µM), most hits filed as inhibitors; note: nearly all actives have a fitted effect of over 65% in size
#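 HEPG2 CAGA-GFP, 1000 cells/well; 2 h settle, 37 C; cpd via pin tool; TGF-b 500 pg/mL final; 18 h, 37 C; GFP imaging ex488/em500-530; %Activity normalised to -TGF-b and +DMSO controls; CRC fit, curve class.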
# HepG2 viability – qHTS for Inhibitors of TGF-b: Cytotox Counterscreen; HepG2 CAGA-GFP viability, ATP luminescence, 18 h; Potency, µM (highest dose often 46.1 µM), most hits filed as cytotoxic; 410,000 tested, 0.76% active; AID 588856, 2011
#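 HepG2 CAGA-GFP cells (1000/well, DMEM with 1% FBS) received compound, then TGF-beta at 500 pg/mL final, and were incubated 18 hours at 37 degrees C. Viability was read by CellTiter-Glo luminescence. Media-only wells were set as complete cell-killing and DMSO as no toxicity.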
# ATXN viability – Viability Counterscreen for Primary qHTS for Inhibitors of ATXN expression | 400,000 tested, 0.49% active | Potency, µM (series often up to 56.7 µM), hits mostly cytotoxic | S2 cells (HEK-293 line with an ATXN2-luciferase reporter) viability, CellTiter-Fluor protease fluorescence, 24 h; note: nearly all actives have a fitted effect of over 40% in size
# ATXN2 expr inh – Primary qHTS for Inhibitors of ATXN expression | Potency, µM (titrated, usually from 57 µM), most hits filed as inhibitors | 360,000 tested, 0.72% active | HEK-293 ATXN2-luciferase reporter, luminescence, 24 h; note: nearly all actives have a fitted effect of over 55% in size
#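 ATXN2-luciferase reporter cells (luciferase flanked by upstream and downstream ATXN2 gene portions) were treated 24 h at 37 °C with compounds at up to 57 uM. SteadyGlo luminescence gave expression; GF-AFC fluorescence gave viability.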
# IL1B secr inh – qHTS for Inhibitors of Inflammasome Signaling: IL-1-beta AlphaLISA Primary Screen. activity change, % at 57.5 µM. THP-1 LPS/ATP IL-1B secretion, AlphaLISA, 16 h; stronger effect = lower value. AID 743279, 2014. 360,000 tested, 4.7% active; in the data active = activity change below about -50%; inconclusive = mostly about -30% to -49%
#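 THP-1 cells pretreated 1 hr with compounds (up to 57.5 uM final), then stimulated with LPS (250 ng/mL final) plus ATP (1.25 mM final); secreted IL-1B measured by AlphaLISA after 16 hr, decreased signal indicating inhibition.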
# Numbers stand for hits; – = inactive; ? = inconclusive; · = no result shown; [ ] = remark or other dose. Unless noted, calls come from the whole dose curve; as a rule, active = well fitted curve in the direction sought with a large enough effect; inconclusive = small, poorly fitted or top-dose-only effect, or another doubt; inactive = no such curve, though single readings can be large; an effect the other way counts as inactive or inconclusive.
SMILES,TGFb SMAD3 inh,HepG2 viability,ATXN viability,ATXN2 expr inh,IL1B secr inh
CCCCCCC(=O)N/N=C/c1c(O)n(CCc2ccccc2)c(=O)[nH]c1=O,–,–,?,17.8µM,–
CC(C)(C)c1cc(C=C(C#N)C#N)cc(Br)c1O,·,·,·,27.3µM,·
Nc1cc(Cl)c2nonc2c1[N+](=O)[O-],?,11.2µM,?,?,-102.0
C1CN2CCC1CC2,·,·,–,–,·
CC(=O)OC1C(O)C(C)OC(OC2C(OC(=O)C3CCC4C(C3)OC3(CC(OC(=O)/C=C/c5ccccc5)C(C)CO3)C43CO3)OC(C)C(O)C2OC(C)=O)C1O (configuration not stated),?,–,?,0.21µM,-98
CC(Oc1ccc(Br)cc1)C(=O)N(Cc1nc(-c2ccccc2)no1)C(C)C (configuration not stated),?,–,·,·,·
Oc1ccc2c3c1O[C@H]1[C@@H](O)CC[C@@]4(O)[C@@H](C2)N(CC2CCC2)CC[C@]314,–,–,–,–,–
CCOC(=O)c1c(C)n(Cc2ccccc2)c2ccc(O)cc12,18µM,–,–,–,–
COc1ccc(C(=O)NCCn2cc(SC(C)c3ccccc3)c3ccccc32)cc1OC (configuration not stated),?,–,?,?,·
O=C(O)c1ccccc1SCC(=O)N1c2ccccc2Sc2ccccc21,?,–,–,–,–
O=c1[nH]c2ccccc2n1C1CCN(Cc2ccc(-c3nc4ccc(F)cc4nc3-c3ccccc3)cc2)CC1,·,·,?,?,-61.2
CCN(CC)C(=O)c1ccc(NC(=O)COc2ccc(-c3nn(C)c(=O)c4ccccc34)cc2)cc1,10µM,–,–,?,–
Cc1ccccc1C1CC(=O)Nc2ccc3ccccc3c21 (configuration not stated),12.6µM,–,?,–,·
O=C(Nc1cccc(C(F)(F)F)c1)C1CCCN1S(=O)(=O)c1cccc2nsnc12 (configuration not stated),?,–,·,?,·
O=Cc1ccc(O)cc1,–,–,·,·,·
O=C(CCl)Nc1nccs1,11µM,11µM,?,·,-62
C[C@@H]1CN([C@@H](C)CO)C(=O)c2c(c3ccccc3n2C)-c2ccccc2CO[C@H]1CN(C)C(=O)[C@H](C)c1ccccc1,?,–,?,?,–
O=C1NC(=O)N(Cc2ccccc2)C(=O)/C1=C/C=C/c1ccco1,11µM,–,20µM,?,-98
CCCCCSc1cc(OC)c(CCNC)cc1OC,?,10µM,–,–,–
CC(=O)OC1CC[C@]2(C#N)[C@H]3CC[C@]4(C)[C@H](C5C=CC(=O)O5)CCC4(O)C3CCC2(O)C1 (some centres not stated),–,10µM,?,·,–
CCCc1cc(N2CCN(c3ccc(OC)cc3)CC2)n2cnnc2n1,?,–,–,–,·
Clc1ccc(C[n+]2c(-c3ccccc3)cc(-c3ccccc3)cc2-c2ccccc2)cc1,?,–,10µM,?,-89.6
Nc1nonc1C(=O)N/N=C/c1ccc([N+](=O)[O-])o1,16µM,–,–,–[11.3 µM],-87
CC(=O)OC1CC(OC2C(O)CC(OC3C(O)CC(OC4CCC5(C)C(CCC6C5CCC5(C)C(C7=CC(=O)OC7)CCC65O)C4)OC3C)OC2C)OC(C)C1OC1OC(CO)C(O)C(O)C1O (configuration not stated),?,–,?,0.0075µM,-71
C[C@@H]1CN([C@@H](C)CO)C(=O)c2c(c3ccccc3n2C)-c2ccccc2CO[C@H]1CN(C)S(=O)(=O)c1ccc(C(F)(F)F)cc1,?,–,–,–,–
SMILES,TGFb SMAD3 inh,HepG2 viability,ATXN viability,ATXN2 expr inh,IL1B secr inh
C[CH2][Hg][S]c1ccccc1C(=O)O,4.47µM,2.51µM,4.47µM,6.31µM,-112.3
CCn1nc(-c2cccs2)nc2c(=O)n(C)c(=O)nc1-2,?,0.35µM,–,–,-68
O=C(Nc1ccc(Br)cc1)c1cccc(S(=O)(=O)N2CCc3ccccc32)c1,?,–,–,?,·
Cc1cccc(-n2c(/C=C\c3cccc(Br)c3)nc3ccccc3c2=O)c1,–,–,·,·,·
N#Cc1ccc(Cn2cc(C=O)c3ccccc32)cc1,1.41µM,–,–,?,–
CC(C)N(Cc1ccccc1)C(=O)CCS(=O)(=O)c1ccc2c(c1)oc(=O)n2C,–,–,–,–,–
Cc1cccc(OCC(=O)Nc2cc(-c3ccccc3F)nn2-c2ccccc2)c1,–,–,?,–,·
O=[N+]([O-])c1c(Cl)c(Cl)c(Cl)c(Cl)c1Cl,–,–,–,–,–
COc1ccc(C(=O)N/N=C/C23CC[C@@H](O)CC2(O)CC[C@@H]2[C@@H]3CCC3(C)C(C4=CC(=O)OC4)CCC23O)cc1 (some centres not stated),–,–,–,·,-71
CC(=O)c1c(O)n(-c2cccc(Cl)c2)c(=O)[nH]c1=O (tested in a mixture with another compound),–,–,–,–,–
c1cncc(CNCCc2ccc3c(c2)OCO3)c1,–,–,–,·,–
C[C@@H]1[C@H](O)[C@@H](C)C=CC=CCCC=CC=CC=CC=C[C@H](O[C@H]2O[C@@H](C)[C@H](O)[C@@H](N)[C@@H]2O)CC2O[C@](O)(C[C@@H](O)[C@H](O)CC[C@@H](O)C[C@@H](O)C[C@@H](O)CC(=O)O[C@H]1C)C[C@H](O)[C@H]2C(=O)O,·,·,–,–,·
Cc1c(C=O)c2ccccc2n1Cc1ccccc1F,1.1µM,–,–,–,–
C[C@H]1CC[C@@H]2[C@@H](C)[C@H]3C(CC4C5CC=C6CC(O[C@@H]7O[C@H](CO)C(O[C@@H]8O[C@@H](C)[C@H](O)[C@@H](O)[C@H]8O)[C@H](O)[C@H]7O[C@@H]7O[C@@H](C)[C@H](O)[C@@H](O)[C@H]7O)CC[C@]6(C)C5CC[C@@]43C)N2C1 (some centres not stated),14.1µM,20µM,·,·,·
Cc1cccc(Cn2cc(C=O)c3ccccc32)c1,1.12µM,–,–,?,–
CC(C)(C)NC[C@H](O)c1ccc(O)cc1Cl,·,·,?,–,·
NC(=O)c1cc([N+](=O)[O-])cc([N+](=O)[O-])c1,–,–,–,?,–
ClCCN1CCCC1,·,·,–,–,·
COc1ccc(C(=O)C2CCCN(Cc3cnc(C)s3)C2)c(OC)c1 (configuration not stated),–,–,·,–[11.3 µM],-63.7
Cc1ccc2nc(-c3ccc(CN4CCC(n5c(=O)[nH]c6ccccc65)CC4)cc3)c(-c3ccccc3)nc2c1,·,·,?,–,-73.9
O=[N+]([O-])c1ccc2nc(N3CCNCC3)ccc2c1,–,–,–,–,-52.9
O=C1NC(=O)N(Cc2ccco2)C(=O)/C1=C\c1cccn1CCOc1ccc(Cl)cc1,?,–,–,–,-65.0
Fc1ccc(C[n+]2c(-c3ccccc3)cc(-c3ccccc3)cc2-c2ccccc2)cc1,?,–,?,?,–
C[C@@H]1CC[C@@]2(OC1)O[C@H]1C[C@H]3[C@@H]4CC=C5C[C@@H](O[C@@H]6O[C@H](CO)[C@@H](O[C@@H]7O[C@@H](C)[C@H](O)[C@@H](O)[C@@H]7O)[C@H](O)[C@@H]6O[C@@H]6O[C@@H](C)[C@H](O)[C@@H](O)[C@@H]6O)CC[C@]5(C)[C@@H]4CC[C@]3(C)[C@@H]1[C@H]2C,·,·,·,12.2µM,·
O=C(NCc1ccc2c(c1)CCN2C(=O)c1ccccc1)Nc1cccc(C(F)(F)F)c1,2.82µM,–,·,·,·

# Compound activity from PubChem.
